# Screening data from PubChem.
# Hits are enriched below; roughly 7.4% of the tested compounds scored in any of these assays.
# ELG1 genotox – inducers of genotoxicity in HEK293T ELG1-luciferase cells | HEK293T ELG1-luciferase reporter, luminescence, 16 h | Potency, µM (top dose mostly 46 µM), without a hit: at the highest dose activity change, positive = activation, hits mostly activators | 1.3% of 330,000 active; further: % of control where 0% means no effect; nearly all actives have a fitted effect of over 60% in size
#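 Quantitative HTS format in 1536-well plates. HEK293T ELG1-luciferase reporter cells receive test compound and are incubated 16 hr at 37 °C, 5% CO2; ONE-Glo added, 30 min room temperature, then luminescence read.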
# NPC1 promoter act – activates the NPC1 promoter; AID 485313; 2.4% of 320,000 active; Huh7 NPC1 promoter luciferase reporter, 24 h; Potency, µM (highest dose often 9.22 µM), for the others: at the top dose activation, most hits filed as activators; further: % of control where 0% means no effect; nearly all actives have a fitted effect of over 60% in size
#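 Stable NPC1-promoter luciferase Huh7 line; cpd (DMSO) 24 h, 37 °C, 5% CO2; Amplite luciferase reagent 10 min RT; luminescence readout. qHTS format.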
# FLuc modulator – inhibits or activates purified firefly luciferase, miR-21 counter-screen. P08659. Potency, µM (titrated, usually from 57.5 µM), without a hit: at the highest dose activity change, negative = inhibition, actives largely listed as inhibitors. 6.9% of 360,000 active. purified FLuc, Km substrates, luminescence inhibition;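 further: plate controls were vehicle for no effect and reference inhibitor for full effect; nearly all actives have a fitted effect of over 55% in size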
# Target sequence (P08659 whole entry, looked up): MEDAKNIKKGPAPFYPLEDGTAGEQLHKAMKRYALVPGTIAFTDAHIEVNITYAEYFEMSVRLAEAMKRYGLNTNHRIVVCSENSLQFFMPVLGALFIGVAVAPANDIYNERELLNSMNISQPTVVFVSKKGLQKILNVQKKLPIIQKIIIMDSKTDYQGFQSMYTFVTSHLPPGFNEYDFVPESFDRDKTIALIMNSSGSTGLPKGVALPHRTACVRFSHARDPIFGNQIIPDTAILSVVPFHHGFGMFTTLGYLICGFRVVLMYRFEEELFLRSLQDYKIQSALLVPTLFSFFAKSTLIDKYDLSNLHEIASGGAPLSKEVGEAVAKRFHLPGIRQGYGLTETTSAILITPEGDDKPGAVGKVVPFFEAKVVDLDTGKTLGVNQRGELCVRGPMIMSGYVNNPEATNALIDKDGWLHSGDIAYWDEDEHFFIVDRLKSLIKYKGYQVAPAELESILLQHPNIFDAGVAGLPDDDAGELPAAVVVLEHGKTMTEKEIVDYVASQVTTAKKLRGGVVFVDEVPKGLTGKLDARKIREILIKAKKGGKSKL
#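 Biochemical qHTS of compounds, final roughly 60 µM downward over six points, against 10 nM purified firefly luciferase using Km concentrations of substrates (10 uM D-luciferin, 10 uM ATP) in Tris acetate pH 7.5 buffer; luminescence output.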
# Rab9 prom act – Rab9 promoter activation; Huh7 Rab9 promoter-luciferase reporter, luminescence, 24 h; Potency, µM (doses to about 9.22 µM), for inactives: at the highest dose activation, negative = inhibition, actives largely listed as activators; 2.8% of 320,000 active; AID 485297; further: % of control where 0% means no effect; nearly all actives have a fitted effect of over 60% in size
#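 Huh7 cells stably carrying Rab9 promoter–luciferase reporter, plated 1500 cells/well, compound added after 2 h and incubated 24 h at 37 °C; luciferase luminescence then read after 10 min with detection reagent.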
# p53 reactivator – re-activators of mutant p53; H1299 p53-A138V BP100-luciferase reporter, luminescence, 24 h; Potency, µM (series often up to 92.2 µM), for the others: at the highest dose activity change, positive = activation, hits mostly activators; 0.063% of 320,000 active; AID 504706; further: % of control where 0% means no effect; nearly all actives have a fitted effect of over 45% in size
#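 p53-null H1299 cells stably carrying temperature-sensitive p53-A138V and a BP100-luciferase reporter were pinned with compounds (4-point, 1:5 series) and held 24 hrs at 37 deg C. Luminescence was read 10 min after detection reagent.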
# SMN2 splice enh – SMN2 splice variant enhancement; HEK293 SMN2-luciferase splicing reporter, luminescence, 30-36 h; 2.8% of 210,000 active; Potency, µM (top dose mostly 46.1 µM), for inactives: top-dose activity change, positive = activation, usual class: activators; further: % of control where 0% means no effect; nearly all actives have a fitted effect of over 55% in size
#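 HEK293 cells carry an SMN2 […]–luciferase reporter in which exon 7 inclusion puts luciferase in frame. Cells were plated 10-12 h before compound addition, then incubated 30-36 h at 37C. ONE-Glo luminescence was read; sodium butyrate at 4.5 mM final served as control.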
# Starred values were filed as active, the others as inactive; ? = inconclusive; . = no result given; [ ] = another dose, or the depositor's remark. The call rests on the fitted dose curve; in most records, active means well fitted curve in the direction sought with a large enough effect; inconclusive means small, poorly fitted or top-dose-only effect, or another doubt; inactive means no such curve, though single readings can be large; an effect the other way counts as inactive or inconclusive. Potency means the concentration at half of the fitted maximal effect.
SMILES,ELG1 genotox,NPC1 promoter act,FLuc modulator,Rab9 prom act,p53 reactivator,SMN2 splice enh
COc1cc(C(=O)Oc2ccccc2/C=N/NC(=O)c2ccc(Cl)cc2)cc(OC)c1OC,?,0.3%,6.75µM*,-23.6%,?,-100.7%
CCC(C)NC(=O)Cn1ncc2c([nH]c3ccc(C)cc32)c1=O (centres undefined),.,.,-1.5%,.,.,.
COc1ccc2nc(NC(=O)CCNC(=O)c3ccccc3Cl)sc2c1,10.0%,16.2%,19µM*,29.7%,-2.8%,15.8µM*
O=C(CSc1nnc2ccccn12)Nc1nsc(-c2ccccc2)n1,-1.6%,11.0%,15.1µM*,-0.4%,10.1%,10.6%
CCOC(=O)N1CCN(C(=O)c2cc(COc3ccc(F)cc3F)on2)CC1,?,18.4%,?,?,?,.
O=C1/C(=C/c2ccc(O)c(O)c2)SC(=S)N1Nc1ccccc1,-7.8%,-21.4%,19µM*,-6.6%,9.5%,.
O=C(Nc1nc2ccc(Cl)cc2s1)C1CCCO1 (centres undefined),4.61µM*,1µM*,6.75µM*,3.55µM*,?,22.4µM*
COC(=O)C/C=C/N(Cc1ccccc1OC)S(=O)(=O)CCl,2.1%,.,.,.,-2.0%,.
O=C(Nc1ccccc1N1CCOCC1)c1ccc2c(c1)OCO2,-0.1%,-2.0%,?,-6.1%,-0.9%,-2.6%
CC(C)c1ccccc1NC(=O)Cn1cnc2c1c(=O)n(C)c(=O)n2C,.,.,0.1%,.,.,-29.3%
O=C(Cc1cccs1)NC1C(=O)N2C(C(=O)[O-])=C(C[n+]3ccccc3)CSC12 (centres undefined),.,.,.,.,.,-1.6%
CCCNC(=O)c1n[nH]c(=O)c2ccccc12,3.0%,1.2%,1.6%,-1.1%,-2.5%,.
Nc1c(C(=O)Nc2ccc(F)cc2)nnn1-c1cccc(C(F)(F)F)c1,-3.8%,1.4%,-0.8%,-2.1%,4.8%,-13.8%
O=C(NCc1cccs1)c1cc(C2CC2)on1,23.1µM*,23.0%,?,?,20.0%,23.6%
O=C(NC(=S)NCc1ccc(-c2nc3ccccc3s2)cc1)c1ccco1,16.4µM*,3.16µM*,2.69µM*,3.98µM*,?,.
O=[N+]([O-])c1ccc(N=Nc2c(Cl)cc(O)cc2Cl)cc1,7.7%,-38.9%,2.69µM*,-46.5%,23.6%,.
O=C(O)COc1ccc(OCCNC[C@H](O)COc2ccccc2)cc1,.,.,.,.,.,2.4%
O=C(c1cccs1)N(CCN1CCCCC1)CC1CCCN(C2CCCC2)C1 (centres undefined),17.7%,22.9%,16.9µM*,?,?,.
Cc1cc(C)n(-c2ccc(C(=O)Nc3ccccn3)cc2)n1,?,0.891µM*,6.01µM*,0.501µM*,12.9%,1.58µM*
CC(=O)N1CCc2c(sc3c2c(=O)n(-c2ccc(C)cc2)c(=O)n3CC(=O)Nc2ccccc2)C1,.,.,-10.3%,.,.,?
CC(=O)NNc1ncnc2c1cnn2-c1ccc(C)c(Cl)c1,16.3%,2.1%,23.9µM*,16.1%,11.9%,1.5%
O=C(COc1ccc(Cl)cc1Cl)NC(=O)NC1CCCC1,?,?,9.53µM*,?,?,.
CCCNC(=O)c1ccc(-c2nc3ccccc3s2)s1,0.206µM*,?,0.338µM*,0.708µM*,2.3%,2.82µM*
COc1cccc(C=O)c1OCCCOc1cccc2cccnc12,18.3µM*,?,?,4.47µM*,-22.2%,.
CC(CCn1cccn1)NC(=O)c1cc(COc2ccc(F)cc2F)on1 (centres undefined),0.0%,-3.1%,-4.4%,-2.3%,-2.1%,.
SMILES,ELG1 genotox,NPC1 promoter act,FLuc modulator,Rab9 prom act,p53 reactivator,SMN2 splice enh
COC(=O)Cc1ccc(NC(=O)c2ccccc2Cl)cc1,15.1%,1.9%,15.1µM*,-2.4%,-4.4%,22.8%
COc1cc(OC)cc(C(=O)NCC(=O)Nc2ccc(-c3ccccc3)cc2)c1,?,-5.5%,15.1µM*,27.6%,?,.
Cc1cc(O)c(/C=N/Nc2cccc(Cl)c2)c(=O)o1,9.8%,18.5%,15.1µM*,1.3%,20.2%,-24.0%
CC(C)CCNC(=O)CSc1nc2ccccc2nc1Cc1ccccc1,.,.,-10.6%,.,.,.
CC1CCCC(C)N1C(=O)c1cc(-c2ccc3c(c2)OCO3)on1 (centres undefined),-1.5%,2µM*,10.7µM*,2µM*,?,.
Cc1cc(N/N=C/c2ccccc2)nc(N2CCOCC2)n1,8.8%,5.5%,12µM*,1.4%,-0.2%,.
O=C(O)CCc1nc(-c2ccccc2Cl)no1,1.8%,1.6%,-11.5%,-1.0%,4.9%,-2.2%
c1ccc(-c2csc(Nc3ccc4c(c3)OCCO4)n2)cc1,.,.,0.536µM*,.,.,3.98µM*
O=C1CCn2nc(-c3ccc(Cl)cc3)cc2N1,?,?,19µM*,?,?,12.6µM*
Cc1nn(S(=O)(=O)c2ccc(Br)cc2)c(C)c1S(=O)(=O)N1CCOCC1,3.0%,-0.2%,-0.6%,-3.5%,-3.4%,.
CCCCc1nnc(NC(=O)C2=COCCO2)s1,14.6µM*,2.51µM*,16.9µM*,4.47µM*,?,.
O=C(c1ccco1)n1nc(-c2ccccc2)nc1NCc1ccco1,6.7%,7.8%,-8.1%,17.7%,?,?
COc1ccc(/C=C2\SC(N)=NC2=O)cc1,3.6%,1.8%,15.1µM*,24.9%,-8.8%,.
COc1cc(N2CCCC2)c(OC)cc1/C=C(/C#N)c1ccc(F)cc1,-6.7%,0.0%,-2.4%,-0.3%,?,-26.6%
O=C(N/N=C/c1coc2ccc(Cl)cc2c1=O)c1ccc(O)cc1,-20.4%,-0.6%,-1.2%,-0.1%,-2.5%,.
Cc1ccc(C)c(NC(=O)CN(C)S(=O)(=O)c2cccc3nsnc23)c1,.,.,-1.2%,.,.,1.9%
O=C(NCCC(=O)N1CCN(c2ccccn2)CC1)c1ccc(Br)cc1,-1.1%,-2.2%,1.9%,-1.1%,-6.4%,.
CCOC(=O)CSC1=NC(=O)/C(=C/c2ccc(OC)cc2)S1,?,-27.0%,13.5µM*,-32.5%,?,-9.8%[1.84 µM]
COc1ccc(-c2cc3c(=O)n(CC(=O)NCCCN4CCC(N5CCCCC5)CC4)nc(C)n3n2)cc1,4.9%,1.2%,-9.4%,-0.3%,26.8%,.
CCCCC(CC)CNC(=O)CCCc1nnc2n(CCC)c(=O)c3sccc3n12 (centres undefined),.,.,-2.4%,.,.,3.9%
Cc1cc(NC(=O)c2ccc(C)c(C)c2)no1,?,3.55µM*,23.9µM*,2.82µM*,.,.
COc1ccccc1/C=C/C(=O)NC(=S)Nc1ccccn1,23.1µM*,?,10.7µM*,14.3%,?,.
CCN(CC)C(=O)c1ccc(COc2ccc(Cl)c(C)c2)o1,7.4%,30.0%,?,29.2%,.,.
CCCCOC(=O)/C(C#N)=C/c1ccc(-c2ccc(Br)cc2)o1,.,.,-18.7%,.,.,3.3%
O=C(O)c1c(NC(=O)c2cccc3ccccc23)sc2c1CCC2,-18.7%,8.8%,?,-5.0%[1.84 µM],4.8%,4.0%
